# LMNA splice mod: qHTS Assay for Modulators of Lamin A Splicing; AID 1487, 2009; hit rate 0.01% among 200,000; Potency, µM (series often up to 46.1 µM), for the others: at the highest dose ratio change, negative = inhibition, most hits filed as inhibitors; HeLa LMNA splicing GFP/RFP minigene ratio, 48 h; active means well fitted inhibition curve with a large enough effect in the signal ratio, with a control signal flat, not every such curve was filed as active; inconclusive means small, poorly fitted or top-dose-only effect, or effect the other way, or a change in a side signal; the % refers to the signal ratio; further: potency means the concentration at half of the fitted maximal effect
#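 S3 HeLa cells stably expressing lamin A-EGFP splicing minigene plus DsRed2, 600 cells/well, 48 h compound exposure at 37C. Laser-scanning cytometry; analysed as GFP (500-530 nm)/RFP (575-640 nm) total intensity ratio; 0.5% DMSO vehicle.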
# PNC assembly inh: High Content Assay for Compounds that inhibit the Assembly of the Perinucleolar Compartment; PC3M PTB-GFP, PNC prevalence imaging, 16 h; stronger effect = lower value; activity change (PNC), negative = inhibition, % at 10 µM; hit rate 3.1% among 140,000;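 active means readout at or below -70, meaning at least 70% loss of cells showing the perinucleolar compartment, a nuclear body marking cancer cells; inconclusive means readout between -30 and a set limit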;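 further: plate controls were DMSO wells for no effect and camptothecin positive control wells for full effect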
#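 PC3M cells stably expressing PTB-GFP, 750–1000 cells/well, treated 16 h at 37 °C with compound (23 nl of library stock), in duplicate. After paraformaldehyde fixation and Hoechst stain, imaged at 20x; PNC prevalence scored by image analysis.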
# IMPase inh: qHTS Assay for Identifying the Cell-Membrane Permeable IMPase Inhibitors. Inositol monophosphatase 1 (Rattus norvegicus), P97697. CHO-M1 cells, IP1 accumulation, HTRF TR-FRET ratio. inhibition (IP1 accumulation), % at 46.1 µM. 120,000 tested, under 10 active. AID 901, 2007; active means well fitted curve in the direction sought with a large enough effect in the signal ratio, not every such curve was filed as active; inconclusive means small, poorly fitted or top-dose-only effect, or a change in a side signal; inactive means no such curve, though single readings can be large or run the other way; the % refers to the signal ratio;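 further: cells stimulated with carbachol in lithium chloride buffer; plate controls were DMSO basal wells for no effect and reference inhibitor wells for full effect; higher means more IMPase inhibition seen as more IP1 and lower FRET ratio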
# Target sequence (P97697 whole entry, looked up): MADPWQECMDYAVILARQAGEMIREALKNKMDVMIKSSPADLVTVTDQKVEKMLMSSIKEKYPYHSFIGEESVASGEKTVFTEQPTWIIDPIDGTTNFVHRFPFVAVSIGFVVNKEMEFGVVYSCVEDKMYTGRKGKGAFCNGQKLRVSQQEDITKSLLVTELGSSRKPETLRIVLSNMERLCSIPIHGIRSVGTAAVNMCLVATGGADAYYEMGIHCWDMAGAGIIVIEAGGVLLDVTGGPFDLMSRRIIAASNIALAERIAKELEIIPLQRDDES
#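 The IP-One HTRF competitive assay in carbachol-stimulated CHO-M1 cells quantifies cellular IP1. Compounds spanned up to 46 uM final, and activity is expressed as AC50 from concentration-response fits of the ratio and donor data.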
# The depositor's hits bear a star; ? = inconclusive; / = no result given; [ ] = remark or other dose. This excerpt belongs to a sample that is enriched for hits. Unless noted, on the % scale 0 is the no-effect control and ±100 the full control effect.
SMILES,LMNA splice mod,PNC assembly inh,IMPase inh
CCN(C(=O)c1cn(-c2ccc(OC)cc2)c(=O)c2ccccc12)c1cccc(Cl)c1,2%[46 µM],/,/
CCOc1ccccc1NC(=O)c1cccc(NC(=O)c2ccco2)c1,?,-86*,4
COc1ccccc1COCC(O)CN(Cc1ccco1)Cc1ccccc1O (stereo not given),-29%,-116*,/
O=C(O)c1ccc(S(=O)(=O)c2ccc3c(c2)C(=O)N(CC2CCCO2)C3=O)cc1 (stereo not given),13%,-100*,2
Cc1ccc(S(=O)(=O)Nc2c(C)nn(C)c2C)cc1,-21%,?,8
Cc1cc(C2=NNC(=NC3CC3)SC2)c(C)n1Cc1ccco1,?,-27,-3
COc1cccc(CNC(=O)Cn2c(SCC(=O)Nc3ccc(F)cc3)nc3ccccc32)c1,5%[46 µM],/,/
CCCCCOc1ccc(/C=C/C(=O)Nc2sc3c(c2C(=O)OCC)CCC3)cc1OC,/,/,-2
COc1ccc(NC(=O)C(c2ccc(OC)cc2)N(C)C(=O)CC2NC(=O)NC2=O)cc1 (stereo not given),?,?,-8
CCC(=O)N1CCCc2cc(S(=O)(=O)N3CCN(c4ccccn4)CC3)ccc21,?,-8,14
Cc1cc(C)nc(SCC(=O)N/N=C/c2cccn2-c2ccc(O)cc2)n1,7%,?,9
Cn1c(=O)n(C)c2cc(N3CCOCC3)c(NS(=O)(=O)c3ccc(Br)cc3)cc21,/,/,9
Cc1c(NC(=O)c2nn3c(c2Br)NC(c2ccccc2)CC3C(F)(F)F)c(=O)n(-c2ccccc2)n1C (stereo not given),5%,-21,/
COCCNC(=O)C(c1ccccc1F)N(C(=O)C(=O)NC1CCCC1)C1CCCCC1 (stereo not given),10%[46 µM],/,/
Cc1cc(C)nc(NC(=O)c2ccc(C)c([N+](=O)[O-])c2)n1,-4%,?,4
O=C(CC(=O)NC1CCCCC1)N/N=C/c1ccccc1Cl,0%,34,/
CCCCn1c(SCC(=O)c2ccccc2)nc2c(sc3ccccc32)c1=O,-4%[46 µM],/,/
O=C(COC(=O)c1ccc(S(=O)(=O)NCc2ccco2)cc1)Nc1ccccc1OC(F)F,-14%,-101*,4
COc1cc(C(Nc2ccccn2)c2ccc3ccc(C)nc3c2O)cc(OC)c1O (stereo not given),?,-26,5
COc1ccc(-c2nnc(SCC(=O)c3ccc(C)o3)o2)cc1,?,-119*,6
CCCc1nc2ccc(NC(=O)c3ccco3)cc2c(=O)n1Cc1ccccc1Cl,-9%,-100*,-7
CCOc1ccccc1NC(=O)C1CCN(S(=O)(=O)c2ccccc2)CC1,/,/,-7
COc1ccc(N2CC(NC(=O)c3cc4ccccc4o3)CC2=O)cc1OC (stereo not given),15%[46 µM],/,/
O=C(O)C1CC(=O)n2c(nc3ccccc32)S1 (stereo not given),6%,15,-7
CCc1ccccc1NC(=O)c1cc(S(=O)(=O)N2CCCc3ccccc32)ccc1F,2%[46 µM],/,/
SMILES,LMNA splice mod,PNC assembly inh,IMPase inh
C/C(CCS(=O)(=O)c1ccccc1)=N/O,-10%[9.22 µM],/,/
Cc1nc([N+](=O)[O-])c(C(=O)O)n1C,14%[9.22 µM],/,/
O=C1c2cccnc2C(=O)N1CO,0%,8,-8
COCCOC(=O)C1=C(C)N(c2ccccc2)C(=O)NC1c1cccc([N+](=O)[O-])c1 (stereo not given),-2%,-10,4
CC(C)(C)NC(=O)C(c1ccco1)N(Cc1ccc(F)cc1)C(=O)c1snc(C(N)=O)c1N (stereo not given),8%,-9,13
CCOC1(C(F)(F)F)NC(=O)N(Cc2ccc(OC)cc2)C1=O (stereo not given),-2%,-6,4
COc1ccc(/C=N/N2CCOCC2)cc1O,-8%,-81*,/
O=C(COc1ccccc1-c1ccccc1)N/N=C/c1ccccn1,-10%[46 µM],/,/
CCCC(=O)Nc1cc(C(=O)O)ccc1S(=O)(=O)c1ccc(C)cc1,-5%,-113*,/
Cc1cccc(NC(=O)NC(C)C(c2ccccc2)N2CCN(C)CC2)c1 (stereo not given),-9%[46 µM],/,/
COc1ccccc1N(CC(=O)NCc1ccccc1)C(=O)CCC(=O)Nc1ccccn1,-8%,-100*,6
CCc1ccccc1NC(=O)Cn1nnc(C(=O)Nc2ccc(C)c(F)c2)c1N,-8%[46 µM],/,/
Cc1occc1C(=O)NC(C)c1ccc2c(c1)OCO2 (stereo not given),-10%,?,8
COCCn1c(SCC(=O)Nc2ccc(C)cc2C)nc2c(oc3ccccc32)c1=O,4%,-107*,/
CCOc1ccc(N(C(C)C(=O)NCCSc2ccc(Cl)cc2)S(C)(=O)=O)cc1 (stereo not given),/,/,0
O=C(Nc1ccc(F)c(Cl)c1)C1CCCN(c2ncnc3onc(-c4ccc(F)cc4)c23)C1 (stereo not given),-8%[46 µM],/,/
CCOC(=O)c1cccc(NC(=O)CSc2nc3cccnc3n2C)c1,?,?,-3
c1ccc(OCCN2C3=NCCN3c3ccccc32)cc1,-4%,-90*,17
CCC1CCCCN1C(=O)CSc1nnc(-c2ccc3c(c2)OCCO3)o1 (stereo not given),?,-107*,-11
Cc1cc(O)ccc1NC(=O)CCN1C(=O)c2ccc([N+](=O)[O-])cc2C1=O,7%,-98*,/
Cc1cc(=O)[nH]c(SCC(=O)N2CCCc3ccccc32)n1,0%,-100*,-4
CCCS(=O)(=O)c1c(S(=O)(=O)CCC)c2c(C)cccn2c1C(=O)OC,9%,-8,6
CCN(CC)S(=O)(=O)c1ccc(F)c(C(=O)NCCC(C)C)c1,-6%,-100*,8
Cc1ccc(S(=O)(=O)/N=C2\CN(C)C(=O)N2C)cc1,-4%,-113*,/
O=C(O)c1ccc(CNc2ccccc2C(=O)O)cc1,1%,-131*,-5
SMILES,LMNA splice mod,PNC assembly inh,IMPase inh
O=C(CN1C(=O)C2CCCCN2c2ccc(C(=O)N3CCCC3)cc21)NCc1ccccc1 (stereo not given),2%[46 µM],/,/
CC1(C)Oc2ccccc2OC1(O)c1ccc2ccccc2n1 (stereo not given),-7%,-113*,/
O=C1CC(Nc2ccc(N3CCOCC3)cc2)C(=O)N1Cc1ccccc1 (stereo not given),-9%,-119*,3
c1ccc(CCc2nc(-c3ccccc3)no2)cc1,-9%,-19,-3
Cc1ccc(-n2c(SCC(=O)OC(C)C)nnc2-c2ccncc2)cc1,-2%,-100*,-7
Cc1nc2nc(SCC(=O)C(C)(C)C)[nH]c2cc1Br,-3%,4,-5
Cc1ccc(C(=O)NCCSc2snnc2C)cc1,1%,34,7[1.84 µM]
CCCOc1ccc(C(=O)Nc2ccc3oc(-c4ccc5ccccc5c4)nc3c2)cc1,/,/,-12
Cc1ccc(C(=O)c2oc3ccccc3c2NC(=O)COc2ccccc2C)cc1,/,/,-10
CCCOc1cccc(C2c3c(oc4ccc(F)cc4c3=O)C(=O)N2c2nc(C)c(C(C)=O)s2)c1 (stereo not given),/,/,2
CC1(C(=O)O)Cc2ccccc2C(=O)O1 (stereo not given),20%,-101*,2
C/C(N)=C(/C#N)C(=O)CSc1nnnn1-c1ccc(C)cc1C,?,-133*,3
c1ccc2[nH]c(SCc3cscn3)nc2c1,5%,-103*,-1

# Assay outcomes as filed in PubChem.
